About 83,000 compounds went through this panel and 20% of them were active in at least one assay; those are over-represented in the sample as a whole.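 Single-dose data. Exposure time 48 hours. Values below 10 considered active.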 A number with no mark means an inactive call. Calls of active or inactive are those of the source.
Key:
Assay in all cases: NCI-60 one-dose screen, 48 h (100 = growth as untreated, 0 = no growth, -100 = all killed)
Conditions in all cases: 10 µM unless noted
DU-145 prostate = test system: DU-145 prostate
K-562 leukemia = test system: K-562 leukemia
MALME-3M melanoma = test system: MALME-3M melanoma
MDA-MB-231 breast = test system: MDA-MB-231 breast
RXF 393 renal = test system: RXF 393 renal
SF-268 CNS = test system: SF-268 CNS
SF-295 CNS = test system: SF-295 CNS
SF-539 CNS = test system: SF-539 CNS
UACC-257 melanoma = test system: UACC-257 melanoma
M14 melanoma = test system: M14 melanoma
HCT-15 colon = test system: HCT-15 colon
HT29 colon = test system: HT29 colon
SNB-75 CNS = test system: SNB-75 CNS
SNB-19 CNS = test system: SNB-19 CNS
U251 CNS = test system: U251 CNS
PC-3 prostate = test system: PC-3 prostate
SK-MEL-5 melanoma = test system: SK-MEL-5 melanoma
UACC-62 melanoma = test system: UACC-62 melanoma
LOX IMVI melanoma = test system: LOX IMVI melanoma
SK-MEL-28 melanoma = test system: SK-MEL-28 melanoma

| Structure (SMILES) | growth (DU-145 prostate) | growth (K-562 leukemia) | growth (MALME-3M melanoma) | growth (MDA-MB-231 breast) | growth (RXF 393 renal) | growth (SF-268 CNS) | growth (SF-295 CNS) | growth (SF-539 CNS) | growth (UACC-257 melanoma) | growth (M14 melanoma) | growth (HCT-15 colon) | growth (HT29 colon) | growth (SNB-75 CNS) | growth (SNB-19 CNS) | growth (U251 CNS) | growth (PC-3 prostate) | growth (SK-MEL-5 melanoma) | growth (UACC-62 melanoma) | growth (LOX IMVI melanoma) | growth (SK-MEL-28 melanoma) |
| --- | --- | --- | --- | --- | --- | --- | --- | --- | --- | --- | --- | --- | --- | --- | --- | --- | --- | --- | --- | --- |
| CC1(C)CC(=O)C2=C(C1)N(c1ccc(OC(F)(F)F)cc1)C(N)=C(C#N)C2c1ccc(Cl)cc1 (stereo not given) | 91.3% | 86.5% | 85% | 80.8% | 66.7% | 74.3% | 81.6% | 82.2% | 84.1% | 93.7% | 97.1% | 87.2% | 52.6% | 57.4% | 56.2% | 76.8% | 93.8% | 85.5% | 86% | 96.2% |
| Cn1cc(-c2csc(-c3cccc(F)c3)n2)c2cccnc21 | -62.7% [100 µM] (active) | 2.45% [100 µM] (active) | -39.1% [100 µM] (active) | -50.1% [100 µM] (active) | -30.7% [100 µM] (active) | -40.5% [100 µM] (active) | -51.9% [100 µM] (active) | -74.9% [100 µM] (active) | -37.6% [100 µM] (active) | -77.2% [100 µM] (active) | -43.3% [100 µM] (active) | -71.7% [100 µM] (active) | -29.4% [100 µM] (active) | -62.8% [100 µM] (active) | -36.4% [100 µM] (active) | -42% [100 µM] (active) | -86.1% [100 µM] (active) | -67% [100 µM] (active) | -54.3% [100 µM] (active) | -57.8% [100 µM] (active) |
| CCn1c(C)nc2cc(C(N)=O)ccc21 | 110% | 102% | 96.4% | 113% | 93.4% | 104% | 238% | 96.4% | 87.9% | 95.5% | 92.8% | 98.7% | 90.2% | 104% | 95.4% | 101% | 112% | 89.2% | 91.6% | 113% |
| CCCCCCCCCCCCCCCCCCOc1ccc(CC(=O)OCC[N+]2(C)CCCC2)cc1 | 106% | 92.2% | 117% | 111% | 101% | 104% | 90.6% | 99.7% | 107% | 97.9% | 97.8% | 98.6% | 106% | 90.8% | 85.8% | 99.9% | 103% | 96.2% | 42.5% | 106% |
| CNc1ccc(NC)c2c1C(=O)c1ccccc1C2=O | 92.6% | 96% | 120% | 77.2% | 75% | 76.4% | 65.9% | 56% | 85.2% | 113% | 77.1% | 98.7% | 52.3% | 85.5% | 87% | 84% | 93.6% | 87.9% | 84.9% | 102% |
| CC(C)=C[C@@H]1c2c(c3ccccc3n(C)c2=O)O[C@H]2c3c(c4ccccc4n(C)c3=O)OC(C)(C)[C@@H]12 | 106% | 56.1% | 99.4% | 85.8% | 88.9% | 86.1% | 65.5% | 81.2% | 82.2% | 98.9% | 65.4% | 77.9% | 60.6% | 99.2% | 84.5% | 6.54% (active) | 61.5% | 65.6% | 67% | 104% |
| CCC1(C2CCCC2)NC(=O)NC1=O (stereo not given) | 101% | 102% | 97.5% | 95.6% | 97.2% | 95.8% | 111% | 86.3% | 105% | 102% | 92.3% | 94.6% | 93.9% | 98.5% | 106% | 101% | 101% | 99.7% | 79.7% | 98.4% |
| Cc1ccc2nc(NC(=O)CSc3nc(Nc4ccc([N+](=O)[O-])cc4)c(C#N)c(-c4ccccc4)n3)sc2c1 | 104% | 87.6% | 110% | 93.7% | 92.7% | 93.7% | 95.6% | 92.8% | 105% | 114% | 93.6% | 96.7% | 85.6% | 93.9% | 93.2% | 93.8% | 98% | 86% | 96.7% | 109% |
| C[C@H]1[C@H]2[C@H]3CC[C@@H]4[C@@]5(C)C/C(=C/c6cccnc6)C(=O)C(C)(C)[C@@H]5CC[C@@]4(C)[C@]3(C)CC[C@]23CO[C@]1(C)[C@@H](C(=O)/C=C\c1cccnc1)C3 | -28.8% (active) | 6.51% (active) | -33.5% (active) | -30.7% (active) | -91.8% (active) | 7.1% (active) | 6.07% (active) | -32.4% (active) | 13.2% | -20.1% (active) | -15.3% (active) | 26.4% | 32.7% | 2.48% (active) | -68% (active) | -3.56% (active) | -82.2% (active) | -25.6% (active) | -85.2% (active) | -17.8% (active) |
| NS(=O)(=O)c1cnccc1Oc1cccc2cccnc12 | 108% | 82.4% | 96% | 102% | 104% | 101% | 120% | 88.3% | 114% | 98.8% | 90.5% | 107% | 89.6% | 99.6% | 102% | 95.9% | 106% | 104% | 96% | 109% |
| COc1cc2nc(Cl)nc(Nc3ccc(S(=O)(=O)Nc4nccs4)cc3)c2cc1OC | 119% | 115% | 112% | 109% | 110% | 109% | 104% | 85.9% | 103% | 100% | 96.3% | 117% | 87.1% | 102% | 96.3% | 91.6% | 102% | 96% | 86.5% | 115% |
| O=C(COc1ccc(/C=C2\Oc3ccccc3C2=O)cc1)Nc1nc2ccccc2s1 | -74.8% (active) | 27.9% | 24.5% | 44.8% | 14.2% | 13.4% | 628% | -88.3% (active) | 110% | 95.4% | 98.2% | 93.2% | -16.2% (active) | 92.4% | 4.73% (active) | 13.7% | 95.6% | 82.4% | -71.7% (active) | 137% |
| O=C(Nc1ccccc1)Nc1cccc(Oc2nnc(Cl)c3ccccc23)c1 | 39% | 51.6% | -29.6% (active) | 32.1% | -3.63% (active) | 25.9% | 31.2% | -22% (active) | 22% | 46.3% | 36.4% | 23.8% | -42% (active) | 9.64% (active) | 4.84% (active) | 25.9% | 32.9% | 41.3% | 32.1% | 44.2% |
| COc1cc(-c2nc(N3CCN(C)CC3)c3ccccc3n2)cc(OC)c1OC | 82.4% | 44.8% | 63.8% | 61.2% | 51.4% | 56.8% | 28.6% | 39.3% | 58.2% | 42% | 56.9% | 49.5% | 15.7% | 85.2% | 60.2% | 52.8% | 47% | 18.2% | 44.3% | 59.5% |
| CCN(CC)S(=O)(=O)c1cccc(-c2ccc3c(NC(=O)C4CC4)n[nH]c3c2)c1 | 25.4% [6.25 µM] | 9.65% [6.25 µM] (active) | 21.1% [6.25 µM] | 38.5% [6.25 µM] | -11.7% [6.25 µM] (active) | 35.8% [6.25 µM] | 5.94% [6.25 µM] (active) | -2.68% [6.25 µM] (active) | 21.5% [6.25 µM] | 8.28% [6.25 µM] (active) | 23.5% [6.25 µM] | 3.07% [6.25 µM] (active) | -7.53% [6.25 µM] (active) | 30.6% [6.25 µM] | 12.1% [6.25 µM] | 16.9% [6.25 µM] | -37.2% [6.25 µM] (active) | 28.7% [6.25 µM] | 10.5% [6.25 µM] | 29.2% [6.25 µM] |
